Assay results taken from the supplement of paper PMC11417369.
In all, about 25,000 sequences were measured (“ln(normalized median fluorescence intensity)”: median about 9.3, highest 2% from about 10 on). The full list was thinned out, with the highest values kept by preference.

The sequences below were run on PF3D7_0420300 AP2 domain 1 (GST-tagged) (assay: gcPBM binding intensity (ln(normalized median fluorescence intensity)); higher = stronger DNA binding).
Method in brief: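 Using an Agilent 4 × 180k array, primer-extended double-stranded 36-bp intergenic genomic probes and negative controls were exposed for 1 h to GST-fused P. falciparum DNA-binding domains expressed in E. coli. Binding was carried out in 1× PBS with 1% milk, 0.2 mg/ml BSA, 0.5% salmon testes DNA and 0.03% Triton X-100, and protein was detected with Alexa488 anti-GST antibody and a 488 nm scan. Binding intensity is the highest Masliner-normalised natural-log median intensity across replicate spots of either probe orientation.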

Sequence | gcPBM binding intensity (ln)
TATACATAGAAACACACACACATAAATAAATATATA [CACACA_site1342] | 10.1
AAAAAAAAAAAAAAAACACACATACACGCACGCACA [CACACA_site7569] | 9.72
AAAAAAAGTTATATTACACACTTTATTCGTTAACTT [CACACA_site3013] | 9.47
AAAAAACAAAAACACACACACACATATATATATATA [CACACA_site3654] | 10.2
CACCCATACAGACATACACACACATATATATTAATA [CACACA_site8077] | 9.87
TATATAAACACGTACACACACATATAGGTATTTATA [CACACA_site7615] | 9.97
TAATAAATAAGACACACACACATATATATATATTAT [CACACA_site1389] | 10.2
AAAAAAAAAAAACACACACACAAAATAAACAAACAA [CACACA_site2721] | 10.3
AAAAAATAATTGAAGTGTACGTACAATGATTTTACT [XGTACX_site7663] | 9.35
ATGTGATGTTATATATGTACTTATTTTTTAATAAGG [XGTACX_site1786] | 9.25
ATAAATAAAGGACACACACACACACTAATAAAAAAA [CACACA_site8840] | 10.3
TAAAACAATACTTTGTGCTTCTCTGGTTTTTTTTTT [GTGCAC_negctrl_site284] | 9.26
TAAATAAAAAGACACACACACATATTTATATTTATA [CACACA_site7135] | 10
AAATATTATACAAAAAAAAAAAAAAAAAAAATATAT [CACACA_negctrl_site52] | 9.39
CACGCATACAGACACACACACACACGGATATAAATA [CACACA_site6445] | 10.3
AATTAAAATAATAATACACACATCATAGAAAAAGAC [CACACA_site292] | 10.4
TATCCATATTTGTTCACACACACACCCATTTATATA [CACACA_site3571] | 10.2
TTAATACCCGGACACACACACACAAAATAAAATACA [CACACA_site4296] | 10.2
TTTCGTAAAATGAAATGTACTCAAAAGTAAATATAA [XGTACX_site214] | 9.03
AATATAAATAAAAACACACACACACGGATATTTATA [CACACA_site7134] | 10.3
TATTTGGGTATTTTTACACACATTAAAATATATATA [CACACA_site5800] | 9.33
TGTATCCATATTTGTTCACACACACCCATATTTATA [CACACA_site9190] | 10
TTTCCCATAGGAAAAACACACATATATTATATATAA [CACACA_site1981] | 9.12
TATATATTTATTTATAGTACACTATTTATGAAAACC [XGTACX_site3062] | 9.1
ATAATCCTTAAACACACACACACACTAATAAATAAA [CACACA_site8052] | 10.2

Sequence | gcPBM binding intensity (ln)
TACACGCTAAAATACACACACACACCCACATATATA [CACACA_site4153] | 10.2
AAAAAATTCATATATACACACACGCACATATATATA [CACACA_site4226] | 9.84
ATAAAATACATATAAACACACATATAAACCGACATA [CACACA_site2477] | 10
AAAATTTTCTTTTTATGTACACATAATTTTACCGGA [XGTACX_site5276] | 9.18
AATGTACCCACACCCACACACAAACAAATATATATA [CACACA_site2751] | 9.85
TATATATAGAAACACACACACACACCCAAGCGTAGC [CACACA_site63] | 10.2
TATCATTTCATATCAAGTACAAACATTTTACATATA [XGTACX_site5307] | 9.12
TAATAAATAAATGACACACACACACCCAAAAAAAAA [CACACA_site2623] | 10.2
AAAAAGAAAAAAAACACACACAAATATAAATAAATA [CACACA_site1183] | 9.98
ACCTATTTCAAACACACACACACACTAGCAAACATA [CACACA_site4695] | 10.3
TGAGTATATAAATACACACACATATATATATTTTAA [CACACA_site5130] | 9.61
TTAGGCAAGGCGGGGGGTACGTTTTTATATAATTAT [XGTACX_site8029] | 10.6
AAAAAAAAAAAATATACACACACACCGACACATAAA [CACACA_site9270] | 10.1
CCCGAACAAACAAATAAACACACAAAAAAAAATATA [CACACA_site8540] | 9.63
TACAGATACAGATACACACACACACCGAAATAAATA [CACACA_site4865] | 10.3
CGCATACACAGACACACACACACATATAAATATGTA [CACACA_site6444] | 9.92
TACATGCAAAAAATTCCACACACACCCCCACATATA [CACACA_site8329] | 10.2
TTTAATTTTTATATAACACACATATTGTAATTATGT [CACACA_site4566] | 9.38
CTTACCAAAAGACACACACACACAAGATATATAAAT [CACACA_site6964] | 10.2
CACGCGCACGAACACACACACACACGCATATAAATA [CACACA_site7103] | 10.3
ATATTATAGATATACACACACACATGCATGCACATA [CACACA_site6203] | 10.1
AACATATAAAAATGTGCACACACACCCATATATATA [CACACA_site1525] | 9.97
GGCAAATTTATTATACCCACATACATACATACATAC [XGTACX_negctrl_site186] | 9.24
AAATAGATAAACTAAACACACAAAAAAAAAAAAAAT [CACACA_site1179] | 9.84
TATAAATATACACCCACACACATATATAAATAAATA [CACACA_site7717] | 9.89

Sequence | gcPBM binding intensity (ln)
ATATATAAAATTATATGTACATATATCTATTTATAA [XGTACX_site3713] | 9.04
CCAAAATACATTAAACGTACATGTCCTAATAAGATA [XGTACX_site21] | 9.15
AATATATAAGCTGTTCTATTCAAGAATTATATCTTA [CACACA_negctrl_site270] | 9.06
AAAAAAAAAAAAAACACACACACACGCATAAATATA [CACACA_site6217] | 10.1
TTTTAACATAGAAGTACACACATATAATCAATCATA [CACACA_site5313] | 9.6
CAATATAAAAAACACACGCACACAAAAAAAAAAAAA [CACACA_site3521] | 9.79
TACACGCATGGACACACACACACACCCATATATATA [CACACA_site4522] | 10.2
AAATTCTTAACCCAACGTACATATAATAAATTCTTA [XGTACX_site8538] | 9.1
ATATTCATGTTGATATGTACTTATTCTATATTGAAT [XGTACX_site8347] | 9.28
AAATAGAAAAAATATACACACACTTATTAAATAAAA [CACACA_site3313] | 9.86
CATACACGCGGACACACACACACACGCATATATAAC [CACACA_site6427] | 10.4
AAAAAAAACGGACACACACACATAAATATATATAAA [CACACA_site4260] | 10.3
TTTAAATACAGACATACACACATACACGCACATATA [CACACA_site6400] | 9.85
CATATACACGAACACACACACATATATATATATATA [CACACA_site4437] | 9.84
CATAATACAGATAACACACACAATTATACATAAAAT [CACACA_site5742] | 10
TATTTATTAAAACACACACACACACCGACAAAATAA [CACACA_site4293] | 10.1
TGTTGATTTATCCTGTGTACGGATATATATCTTTCA [XGTACX_site7826] | 9.27
ATAAAAATAAAATGGACACACATATATACATATTTG [CACACA_site3277] | 9.68
AAGAAAAACTAAAGAGTTCTGTTCATATCTCTTTGG [TGCATGCA_negctrl_site549] | 8.99
TAAATACAGACATACACACATACACCCACATATATA [CACACA_site547] | 9.95
TTGTACTACAATCCTTTATTTATTTAAACCTGTATG [CACACA_negctrl_site428] | 9.14
AAACTTGTAAGAAACACACACACACCCATATATATA [CACACA_site797] | 10.1
AAAAAAATGAAACACACACACACATATATATATATA [CACACA_site1043] | 9.93
TATAAAAAATATAATTGTACATAAAGGTTAAAATGT [XGTACX_site6138] | 9.47
GAGAGTAAAACAAATATACACACCATAAAGTTATAA [CACACA_site1686] | 9.49

Sequence | gcPBM binding intensity (ln)
AATATAATATAATGCACACATAAACAAAAAAAAAAT [CACACA_site1304] | 9.89
GCAAAATAAAGAAGCACACAAAAATGAAATATATAT [CACACA_site3651] | 9.59
AAAGAAAAAAAAAAAACACACAAAAAAAATCAAAAT [CACACA_site2871] | 9.94
CTTTTTTTTTTGTATTGTACTTTATTTTTACATCGT [XGTACX_site2918] | 9.65
AAAAAAATACAAATATGTACACATATATATTTAAAA [XGTACX_site4729] | 9
TATATTTATTATAATTGTACATAAAATAAACTAAGA [XGTACX_site4318] | 9.19
TTATACTAAATGAACACACACACATATATATATATA [CACACA_site99] | 9.81
AACATATATATATATACATGCATATGAACAACGAAT [TGCATGCA_site93] | 9.62
GAAATAGAGAGACACACACACATATATTTATGTATT [CACACA_site7794] | 9.93
TAAAATATGGAAATCACACATTTATTAAAATATATA [CACACA_site4623] | 9.13
TAATAAATAAATGACACACACACACGCAAAAAAAAA [CACACA_site7275] | 10.1
TATAAATATATATACACACACACATTAATACATATA [CACACA_site3488] | 10.2
CATATAAAAATATGCACACACAGGAATACAAACATA [CACACA_site684] | 10.2
AATATAAATGTGATTACACACAACAGATTTAAATGG [CACACA_site4802] | 9.53
TAACCATACATACATACACACACACCCACATATATA [CACACA_site8951] | 10.1
AAAAAAAGAAAAAAAACACACACAAATATAAATAAA [CACACA_site8309] | 10
CTAGCAAATACATACACACACACACCCATACATATA [CACACA_site3496] | 10.3
ACATATTCATATGGAAGTACGATAATGTAGTCATAT [XGTACX_site7080] | 9.37
TATATATATTTATGCACACAAAATATATTATATAAT [CACACA_site5955] | 9.27
AAAAAACACGGACACACACACATATACATACATACA [CACACA_site5470] | 10.1
CATACACCCCAACACACACACACACCCATATATAAT [CACACA_site8097] | 10.4
GAATAAAAAATTGGCACACATAAATATATGGATATA [CACACA_site3047] | 9.46
AAAAAAAAAAAACACACACACACACCCATATACATA [CACACA_site2664] | 10.3
AGCACGCACAGACACACACACATATTTATATTTATA [CACACA_site6291] | 9.94
AAAAAAAATATGAAAACACACATATATAAATAAATA [CACACA_site113] | 9.55
